Most compounds without a hit are left out; they make up all but 20% or so of the library.
Pf growth 96h = Primary qHTS for delayed death inhibitors of the malarial parasite plastid, 96 hour incubation; P. falciparum luciferase reporter growth, 96 h; 320,000 compounds, 6.9% hits; Potency, µM (titrated, usually from 28.7 µM), without a hit: top-dose activity change, negative = inhibition, usual class: inhibitors; also: potency is read from the fitted curve at half-maximal effect; % is scaled to controls: 0 for no effect and ±100 for the full control effect
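P. falciparum expressing integrated firefly luciferase, in erythrocytes at 2% hematocrit, 0.05% parasitemia, incubated with compounds 96 h at 37 C, 5% CO2. Growth inhibition read as loss of luminescence; two-generation exposure targets delayed-death apicoplast inhibitors.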
HCMV inh = qHTS Assay for inhibitors of the human cytomegalovirus (HCMV) | AID 1259415, 2018 | 410,000 compounds, 4.5% hits | activity change, negative = inhibition, % at 57.5 µM | HFF cells, HCMV-luciferase reporter, 72 h; stronger effect = lower value; in the data active = activity change below about -60%; inconclusive = no clear call, values can overlap the other calls; inactive = above about -39%; also: % is scaled to controls: 0 for no effect and ±100 for the full control effect
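Human foreskin fibroblasts infected with luciferase-reporter HCMV at MOI 1 PFU/cell, compounds at two doses. Luciferase measured 72 h post infection; normalized to buffer-only basal and Salinomycin (10uM) controls.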
Shiga toxin inh = A qHTS for Small Molecule Inhibitors of Shiga Toxin; Vero cells, Shiga toxin protein synthesis inhibition reporter; inhibition, % at 38.7 µM; 290,000 compounds, 9.2% hits; in the data active = inhibition mostly above about 28%, no sharp cut-off; inactive = mostly below about 43%; also: 0% is about no effect
Cycloheximide cs = Cycloheximide Counterscreen for Small Molecule Inhibitors of Shiga Toxin | cell reporter, cycloheximide protein synthesis inhibition counterscreen | max response, % | 300,000 compounds, 12% hits | AID 2314, 2010; in the data active = max response mostly above about 13%, no sharp cut-off; inactive = mostly below about 14%; also: read at 38.3 µM for the half of the compounds with a filed dose; 0% is about no effect
Pf growth 48h = Primary qHTS for delayed death inhibitors of the malarial parasite plastid, 48 hour incubation | Potency, µM (highest dose often 28.7 µM), without a hit: at the highest dose activity change, negative = inhibition, usual class: inhibitors | 310,000 compounds, 5.9% hits | AID 504832, 2011 | P. falciparum luciferase growth in erythrocytes, 48 h; also: potency is read from the fitted curve at half-maximal effect; % is scaled to controls: 0 for no effect and ±100 for the full control effect
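A one-generation exposure of luciferase-tagged malaria parasites in RPMI 1640/Albumax erythrocyte culture, 37 C and 5% CO2. Inhibition is inferred from decreased luminescence after adding detection reagent.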
* marks the source's active call; other numbers are inactive results; i = inactive; ? = inconclusive; . = not tested or not shown; + = active, no number; [ ] = another dose, or the depositor's remark. Unless noted, calls follow the shape of the dose curve; as a rule, active = well fitted inhibition curve with a large enough effect; inconclusive = small, poorly fitted or top-dose-only effect, or another doubt; inactive = no such curve, though single readings can be large or run the other way.

SMILES | Pf growth 96h | HCMV inh | Shiga toxin inh | Cycloheximide cs | Pf growth 48h
Cc1ccccc1NC(=O)Nc1nc2ccc(S(C)(=O)=O)cc2s1 | ? | 5 | + | 14 | 44%
O=C(Nc1ccc(Cl)cc1)C1CCC(=O)N1Cc1ccccc1Cl (configuration not stated) | 4.7µM* | 16 | -10 | -2 | 9.3µM*
CCOc1ccc(N(CC(=O)N2CC=C(c3ccccc3)CC2)S(=O)(=O)c2c(C)noc2C)cc1 | 35% | 14 | -14 | -6 | .
COc1ccc2oc(C(=O)c3ccccc3)c(N)c2c1 | 63% | 120 | 135* | 65* | 130%
COC(=O)C1=C(C)NC(=O)/C1=C\c1cc(C)n(-c2cc(C)cc(C)c2)c1C | i | -31 | -6 | -1 | .
Cc1ccc(S(=O)(=O)c2c(O)c3ccc(C(=O)O)cc3[nH]c2=O)cc1 | 5% | -33 | 4 | -9 | 3%
CC1(C)C2CCC(C2)C1C/C=N/NC(N)=S (configuration not stated) | 6% | -73* | 8 | -3 | -41%
O=C1CCCCC1CCS(=O)(=O)NCc1ccccc1 (configuration not stated) | . | 1 | . | . | .
Cc1ccc(C(=O)Nc2ccsc2C(=O)O)cc1 | 212% | 158 | 52* | 39* | 103%
O=C1NC(c2ccccn2)Nc2sc3c(c21)CCC3 (configuration not stated) | 2% | -103* | 99* | 31* | 59%
Clc1ccc(C2=Nn3c(nnc3-c3cccs3)SC2)cc1 | ? | -21 | 27 | -1 | ?
COc1ccc(Br)cc1/C=C/C(=O)Nc1ccc2ccccc2c1 | 12% | -37 | 20 | 33* | -12%
CCOC(=O)Cc1csc(N/N=C\c2ccc(N(C)C)cc2)n1 | 9.3µM* | 4 | 64* | 24* | 7.4µM*
Cc1cc(C)cc(Nc2cc(C)nc3nc(C)nn23)c1 | 41% | 24 | -6 | -4 | .
CC(C)NC(=O)c1noc2cc([N+](=O)[O-])ccc12 | 43% | 13 | 104* | 12* | 43%
CC(=O)NC1(C(F)(F)F)C(=O)Nc2c1c(=O)[nH]c(=O)n2CC(C)C (configuration not stated) | ? | 20 | -10 | -5 | 11%
COc1ccc(C2NC(c3ccc(OC)cc3)C(C)C(=O)C2C)cc1 (configuration not stated) | -33% | -27 | -11 | 1 | ?
Cc1nc2ccccc2c(=O)n1Cc1ccco1 | -29% | -2 | -9 | 0 | 16%
Cc1ccc(CNC(=O)c2ccc(CS(=O)(=O)Cc3ccc(C)cc3)o2)cc1 | . | -12 | . | . | .
Cn1c(C(=O)NCC2CCCO2)cc2c(=O)n(C)c3ccccc3c21 (configuration not stated) | ? | 3 | 11 | -3 | 13%
CN1CCN(NC(=O)CN(C)S(=O)(=O)c2cc(Cl)ccc2Cl)CC1 | 12µM* | -29 | -4 | -3 | -11%
COc1ccc(NC2=Nc3cccc4cccc2c34)cc1OC | ? | 48 | -3 | 9 | ?
Fc1cccc2sc(Nc3nnc(-c4ccco4)o3)nc12 | -20% | 14 | 171* | 40* | -18%
O=C(CSc1nc2ccccc2o1)Nc1nncs1 | 15% | -28 | 13 | 11 | .
CCCOC(=O)Nc1ccc(N2CCCCC2)cc1 | 41% | 76 | 56* | 34* | 132%
SMILES | Pf growth 96h | HCMV inh | Shiga toxin inh | Cycloheximide cs | Pf growth 48h
CC(C)c1onc(C(=O)N2CCCCC2)c1[N+](=O)[O-] | 2% | 1 | -5 | 1 | -14%
COc1cccc(/C=N/NC(=O)CSc2ccccc2C)c1OC | 2% | -21 | 37 | -2 | 5%
Cc1cc(=O)[nH]c(Nc2ccc(C(=O)OC(C)C)cc2)n1 | 2.6µM* | -37 | -3 | -2 | ?
Cc1c(N=Cc2c(O)n(Cc3ccco3)c(=O)c3ccccc23)c(=O)n(-c2ccccc2)n1C | 17% | -26 | 6 | 1 | 12µM*
COc1cccc(-n2nnnc2SCC(=O)c2cc(OC)ccc2OC)c1 | 12µM* | . | -8 | 7 | 21%
O=c1c2nnn(-c3ccccc3)c2ncn1C/C=C/c1ccccc1 | 22% | 17 | -2 | -1 | -2%
Cc1ccc(OCCNS(=O)(=O)c2cccs2)cc1 | 15%[5.75 µM] | 9 | 56 | 44* | -28%
CCCC(=NCCc1c(C)[nH]c2ccccc12)C1=C(O)CC(c2ccccc2)CC1=O (configuration not stated) | -16% | ? | -2 | -2 | 13µM*
O=C1C(C=NCc2ccco2)=C(O)c2ccccc21 | 207% | 22 | 79* | 25* | 78%
O=C(O)c1ccc(-c2nn3c(=O)cc(N4CCNCC4)nc3s2)cc1 | . | 20 | . | . | .
Cc1ccc(NC(=O)CCS(=O)(=O)c2ccc(Br)s2)c(Br)c1 | . | -7 | . | . | .
CCOC(=O)C(=O)C1=C(N2CCOCC2)/C(=C\c2cccc([N+](=O)[O-])c2)CC1 | 67% | -72* | -1 | 8 | 22%
COc1ccccc1-n1c(SCC(=O)NC2CCS(=O)(=O)C2)nc2cc([N+](=O)[O-])ccc21 (configuration not stated) | ? | 19 | -5 | -3 | ?
COc1ccc2c(=O)cc(-c3ccccc3F)oc2c1 | 90% | 41 | 54* | 41* | 19%
COc1cc(C(O)CO)ccc1OS(=O)(=O)O (configuration not stated) | 8% | -73* | . | . | -5%
COc1ccc(OC)c2sc(N(Cc3cccnc3)C(=O)c3ccc(C(C)=O)cc3)nc12 | . | 0 | . | . | .
c1ccc2c(c1)nc(N1CCCCCC1)c1ccccc12 | -13% | -28 | 4 | -3 | ?
O=C(N/N=C/c1ccccc1O)C(=O)N1CCCCCC1 | 15% | 8 | 21 | 20* | -16%
CC1(C)NC(=O)N(CCCCOc2ccc(Cl)cc2C=O)C1=O | 42% | -60* | 9 | 13 | ?
CCOc1cc(NC(=S)Nc2ccccc2)c(OCC)cc1NC(=O)c1ccc(OC)cc1 | ? | -66* | 10 | 21* | 12µM*
CCOC(=O)Cc1csc(SCC(=O)Nc2cc(Cl)ccc2Oc2ccccc2)n1 | . | -9 | 18 | 2 | -19%
CCn1cnc2cc(NCc3ccc(Br)cc3)ccc21 | 22% | 53 | 67* | 40* | 36%
CC(C)(O)C(=O)NN(Cc1ccccc1)c1ccccc1 | -17% | -14 | 33* | 28* | 12%
Cc1cc(=O)[nH]c(N/N=C/c2ccccc2C(F)(F)F)n1 | 5% | 2 | -4 | -2 | -15%
COc1ccc(OC)c(C2Nc3nc4ccccc4n3C(C)=C2C(=O)Nc2ccc(C)cc2C)c1 (configuration not stated) | . | ? | -22 | 17 | 7.4µM*
